Source: PubChem BioAssay (NCI)
This is part of a sample that, as a whole, favours compounds with a hit. Of some 79,000 tested, about 15% had one in any assay. Activity calls are given as the source filed them. Rule as the data show it: active = growth inhibition above about 70%; inactive = the rest.

Columns and labels:
[1] = NCI Yeast Anticancer Drug Screen. Data for the rad52 strain (AID 147);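 also: 0% = growth of vehicle-treated control cultures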; conditions: S. cerevisiae rad52 mutant growth inhibition, hits give high values
Summary of the method: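 Screen used a yeast mutant impaired in DNA repair. After compound exposure, growth was measured. Values reflect inhibition compared with vehicle-treated cells.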

[2] = NCI Yeast Anticancer Drug Screen. Data for the wt1 strain (AID 149);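 also: 0% = growth of vehicle-treated wt1 cultures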; conditions: S. cerevisiae wt1 strain (SPY 50644) growth inhibition, hits give high values
Summary of the method: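 Vehicle-normalised growth inhibition; strain wt1; compound exposure.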

[3] = NCI Yeast Anticancer Drug Screen. Data for the mgt1 strain (AID 153); conditions: S. cerevisiae mgt1 mutant growth inhibition, hits give high values
Summary of the method: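 Genetically defined yeast (mgt1) treated with compound; inhibition of growth expressed against vehicle-treated controls.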

[4] = NCI Yeast Anticancer Drug Screen. Data for the rad50 strain (AID 155);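 also: 0% = growth of vehicle-only cultures of the same strain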; conditions: S. cerevisiae rad50 strain growth inhibition, hits give high values
Summary of the method: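 A DNA repair-deficient yeast mutant serves as the test organism; compound-induced growth inhibition is calculated against vehicle-treated cells.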

[5] = NCI Yeast Anticancer Drug Screen. Data for the mec2-1 strain (AID 157); conditions: S. cerevisiae mec2-1 strain, hits give high values
Summary of the method: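 Readout is yeast growth inhibition, normalised to vehicle-treated controls, in the mec2-1 strain exposed to compound.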

[6] = NCI Yeast Anticancer Drug Screen. Data for the rad14 strain (AID 159);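 also: 0% = growth of vehicle-treated control cultures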; conditions: S. cerevisiae rad14 strain growth inhibition, hits give high values
Summary of the method: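 Vehicle-treated cultures served as the baseline for growth inhibition of a DNA repair-mutant yeast strain exposed to each compound.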

[7] = NCI Yeast Anticancer Drug Screen. Data for the sgs1 mgt1 strain (AID 161);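 also: 0% = growth of cultures given vehicle only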; conditions: S. cerevisiae sgs1 mgt1 strain, hits give high values
Summary of the method: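 Compounds are added to genetically altered yeast, and growth is compared with cultures given vehicle alone to give percent inhibition.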

[8] = NCI Yeast Anticancer Drug Screen. Data for the CLN2oe strain (AID 163);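 also: 0% = growth of vehicle-only control cultures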; conditions: S. cerevisiae CLN2oe strain, hits give high values
Summary of the method: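 Values reflect how much compound exposure reduced yeast growth, referenced to vehicle-exposed cells. Assay organism is a strain with a defined genetic change affecting cell-cycle control.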

[9] = NCI Yeast Anticancer Drug Screen. Data for the cln2 rad14 strain (AID 165);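 also: 0% = growth equal to vehicle treated cultures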; conditions: S. cerevisiae cln2 rad14 strain, hits give high values
Summary of the method: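 Relative to vehicle controls, growth inhibition of compound-treated cln2 rad14 yeast was recorded.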

[10] = NCI Yeast Anticancer Drug Screen. Data for the bub3 strain (AID 167); conditions: S. cerevisiae bub3 mutant strain, hits give high values
Summary of the method: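 Inhibition values come from growth of compound-treated mutant yeast normalised to vehicle-treated controls.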

[11] = NCI Yeast Anticancer Drug Screen. Data for the wt2 strain (AID 169);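 also: 0% = growth of vehicle-treated yeast cultures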; conditions: S. cerevisiae wt2 strain growth inhibition, hits give high values
Summary of the method: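 Values express reduction in yeast growth under compound treatment, referenced to vehicle-treated cells.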

[12] = NCI Yeast Anticancer Drug Screen. Data for the mlh1 strain (AID 171);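 also: 0% = growth of vehicle-treated control cultures of the same strain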; conditions: S. cerevisiae mlh1 strain growth inhibition, hits give high values
Summary of the method: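 Steps: expose the defined-mutant yeast strain to compound; expose a parallel culture to vehicle; measure growth; express compound effect as inhibition relative to the vehicle culture.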

[13] = NCI Yeast Anticancer Drug Screen. Data for the sgs1 strain (AID 173);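 also: 0% = growth of vehicle-only control cultures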; conditions: S. cerevisiae sgs1 mutant, hits give high values
Summary of the method: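 Treat defined-mutant yeast with compound; measure growth; calculate inhibition relative to vehicle-treated cells.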

[14] = NCI Yeast Anticancer Drug Screen. Data for the mlh1 rad18 strain (AID 175); conditions: S. cerevisiae mlh1 rad18 strain growth inhibition, hits give high values
Summary of the method: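 Test agents were incubated with a yeast strain of defined genotype (DNA damage repair defect). Inhibition of growth was derived by comparison with vehicle-exposed cultures.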

[15] = NCI Yeast Anticancer Drug Screen. Data for the rad18 strain (AID 177); conditions: S. cerevisiae rad18 mutant growth inhibition, hits give high values
Summary of the method: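 A genetically defined yeast mutant impaired in DNA damage repair was treated with test compounds, then its growth was measured against cultures receiving vehicle alone.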

[16] = NCI Yeast Anticancer Drug Screen. Data for the rad50EPP+ strain (AID 151);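 also: 0% = growth of vehicle-treated control cultures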; conditions: S. cerevisiae rad50 mutant strain, hits give high values
Summary of the method: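 Exposing the rad50EPP+ strain to each compound, growth was compared with vehicle-only cultures to give inhibition.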

[17] = at 5.0 µM (retest, dose inferred, filed as 0.5)
[18] = at 50.0 µM (retest, dose inferred, filed as 5.0)

Measured: growth inhibition

CN(CCc1ccccn1)c1ccc2c(c1)Cc1ccccc1-2
active: [4]; at 50.0 µM 90.2% | [7]; [18] 82% | [7]; at 50.0 µM 83.3% | [13]; at 3.7 µM 71% | [13]; at 11.0 µM 88% | [13]; at 33.0 µM 87% | [13]; at 100.0 µM 88% | [14]; [18] 72% | [14]; at 50.0 µM 77.4% | [15]; at 3.7 µM 89% | [15]; at 11.0 µM 95% | [15]; at 33.0 µM 94% | [15]; at 100.0 µM 94%
inactive: [1]; at 1.2 µM 1% | [1]; at 3.7 µM 11% | [1]; at 11.0 µM 54% | [1]; at 33.0 µM 45% | [1]; at 100.0 µM 53% | [2]; at 1.2 µM 1% | [2]; at 3.7 µM 7% | [2]; at 11.0 µM 6% | [2]; at 33.0 µM 5% | [2]; at 100.0 µM 2% | [3]; at 1.2 µM -3% | [3]; at 3.7 µM -4% | [3]; at 11.0 µM 1% | [3]; at 33.0 µM 3% | [3]; at 100.0 µM 19% | [4]; at 1.2 µM 4% | [4]; at 3.7 µM 26% | [4]; [17] 20% | [4]; at 11.0 µM 69% | [4]; at 33.0 µM 68% | [4]; [18] 57% | [4]; at 100.0 µM 67% | [5]; at 1.2 µM -1% | [5]; at 3.7 µM 8% | [5]; [17] 5% | [5]; at 11.0 µM 26% | [5]; at 33.0 µM 20% | [5]; [18] 1% | [5]; at 50.0 µM 4.05% | [5]; at 100.0 µM 20% | [6]; at 1.2 µM 1% | [6]; at 3.7 µM 10% | [6]; at 11.0 µM 38% | [6]; at 33.0 µM 37% | [6]; at 100.0 µM 56% | [7]; [17] 9% | [8]; at 1.2 µM -5% | [8]; at 3.7 µM -16% | [8]; at 11.0 µM -11% | [8]; at 33.0 µM -16% | [8]; at 100.0 µM -5% | [9]; [17] 0% | [9]; [18] 10% | [9]; at 50.0 µM -2.25% | [10]; at 1.2 µM 0% | [10]; at 3.7 µM -4% | [10]; [17] -12% | [10]; at 11.0 µM 13% | [10]; at 33.0 µM 21% | [10]; [18] 30% | [10]; at 50.0 µM 18.4% | [10]; at 100.0 µM 20% | [11]; at 1.2 µM -1% | [11]; at 3.7 µM -2% | [11]; at 11.0 µM 5% | [11]; at 33.0 µM 4% | [11]; at 100.0 µM 26% | [12]; at 1.2 µM 0% | [12]; at 3.7 µM 3% | [12]; at 11.0 µM 17% | [12]; at 33.0 µM 15% | [12]; at 100.0 µM 31% | [13]; at 1.2 µM 26% | [14]; [17] 20% | [15]; at 1.2 µM 46%

CCc1ccc(NS(=O)(=O)c2ccccc2)c([N+](=O)[O-])c1
inactive: [1]; at 1.2 µM 2% | [1]; at 3.7 µM 2% | [1]; at 11.0 µM 11% | [1]; at 33.0 µM 30% | [2]; at 1.2 µM 1% | [2]; at 3.7 µM 6% | [2]; at 11.0 µM 2% | [2]; at 33.0 µM 5% | [2]; at 100.0 µM 46% | [16]; at 1.2 µM 10% | [16]; at 3.7 µM 18% | [16]; at 11.0 µM 36% | [16]; at 33.0 µM 53% | [4]; at 1.2 µM 3% | [4]; at 3.7 µM 5% | [4]; [17] 2% | [4]; at 11.0 µM 5% | [4]; at 33.0 µM 22% | [4]; [18] 39% | [4]; at 50.0 µM 37.2% | [5]; at 1.2 µM 1% | [5]; at 3.7 µM 8% | [5]; [17] 6% | [5]; at 11.0 µM 14% | [5]; at 33.0 µM 27% | [5]; [18] 39% | [5]; at 50.0 µM 55% | [6]; at 1.2 µM 2% | [6]; at 3.7 µM 5% | [6]; at 11.0 µM 6% | [6]; at 33.0 µM 11% | [7]; [17] 8% | [7]; [18] 54% | [8]; at 1.2 µM -2% | [8]; at 3.7 µM -2% | [8]; at 11.0 µM 3% | [8]; at 33.0 µM 17% | [9]; [17] 0% | [9]; [18] 20% | [9]; at 50.0 µM 47.5% | [10]; at 1.2 µM -3% | [10]; at 3.7 µM 4% | [10]; [17] -3% | [10]; at 11.0 µM 7% | [10]; at 33.0 µM 28% | [10]; [18] 36% | [10]; at 50.0 µM 53.6% | [10]; at 100.0 µM 67% | [11]; at 1.2 µM -1% | [11]; at 3.7 µM 3% | [11]; at 11.0 µM 3% | [11]; at 33.0 µM 27% | [12]; at 1.2 µM 0% | [12]; at 3.7 µM 3% | [12]; at 11.0 µM 7% | [12]; at 33.0 µM 31% | [13]; at 1.2 µM 2% | [13]; at 3.7 µM 5% | [13]; at 11.0 µM 15% | [13]; at 33.0 µM 44% | [15]; at 1.2 µM 2% | [15]; at 3.7 µM 6% | [15]; at 11.0 µM 15% | [15]; at 33.0 µM 43%
active: [1]; at 100.0 µM 76% | [16]; at 100.0 µM 75% | [4]; at 100.0 µM 72% | [5]; at 100.0 µM 81% | [6]; at 100.0 µM 82% | [7]; at 50.0 µM 70.7% | [8]; at 100.0 µM 73% | [11]; at 100.0 µM 78% | [12]; at 100.0 µM 71% | [13]; at 100.0 µM 90% | [15]; at 100.0 µM 87%
